Only some compounds are listed: those with a hit (about 2.9% of all), similar ones and a draw of the others.
PfGluPho inh: PfG6PD (Plasmodium falciparum) enzyme inhibition; PfGluPho enzyme, NADPH resazurin-diaphorase fluorescence; inhibition, % at 20 µM; hit rate 0.78% among 350,000; AID 504690;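 active = inhibition reaching at least a set limit at 20 µM in the primary screen, cut at about 59% in these data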
TAG inh: inhibitors of triacylglycerol accumulation | H9c2 cells, Nile Red lipid (TAG) fluorescence; cells loaded with 200 µM oleic acid | inhibition, % at 12.5 µM | hit rate 0.66% among 230,000 | AID 651582;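 active = pattern-corrected inhibition of lipid staining of at least 50% with the nuclear-stain viability signal not falling by more than 50%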
A3A deaminase: blocks human APOBEC3A ssDNA deamination; P31941; recombinant A3A, FAM/TAMRA ssDNA deamination fluorescence; inhibition, % at 20 µM; hit rate 0.41% among 330,000; AID 493011;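 active = at least 40% inhibition at 20 µM here, with at most 30% in a related deaminase screen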
Target sequence (P31941 whole entry, looked up): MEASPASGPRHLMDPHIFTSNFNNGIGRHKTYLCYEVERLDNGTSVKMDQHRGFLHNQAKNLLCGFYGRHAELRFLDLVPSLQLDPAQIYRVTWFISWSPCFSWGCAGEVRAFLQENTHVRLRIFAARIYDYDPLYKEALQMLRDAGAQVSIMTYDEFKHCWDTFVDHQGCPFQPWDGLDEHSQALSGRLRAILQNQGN
APOBEC3G inh: APOBEC3G (human) deaminase inhibition. Q9HC16. recombinant A3G, ssDNA deamination FAM/TAMRA fluorescence. inhibition, % at 20 µM. hit rate 0.28% among 330,000. AID 493012;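 active = inhibition of at least 40% at 20 µM, with no more than 30% in the related APOBEC3A deaminase screen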
Target sequence (Q9HC16 whole entry, looked up): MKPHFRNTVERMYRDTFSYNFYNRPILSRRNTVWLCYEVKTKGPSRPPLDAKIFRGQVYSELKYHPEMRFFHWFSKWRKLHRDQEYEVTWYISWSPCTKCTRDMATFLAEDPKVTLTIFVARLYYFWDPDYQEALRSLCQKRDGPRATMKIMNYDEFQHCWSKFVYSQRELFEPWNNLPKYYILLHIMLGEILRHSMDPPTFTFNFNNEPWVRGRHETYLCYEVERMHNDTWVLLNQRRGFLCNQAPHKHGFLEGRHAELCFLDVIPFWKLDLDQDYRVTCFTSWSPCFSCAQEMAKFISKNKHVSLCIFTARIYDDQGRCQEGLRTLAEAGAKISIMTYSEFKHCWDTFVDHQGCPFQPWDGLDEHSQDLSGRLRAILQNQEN
Cardio protect: myocardial damage modulation in H9c2 cells; H9c2 cardiomyocytes, H2O2 injury protection, ATPLite, 2 h; protection from H2O2 cell death, % at 20 µM; hit rate 0.63% among 360,000; AID 588492;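 active = compounds giving at least 50% protection of heart cells from peroxide-induced death in the single-dose screen, raw or plate-pattern-corrected value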
NadD block: NadD (S. aureus) enzyme inhibition; purified NadD enzyme, colorimetric absorbance read-out; inhibition, % at 20 µM; hit rate 0.78% among 360,000; AID 602399; in the data active = inhibition above about 26%
PfGluPho conf: PfG6PD inhibition, single-dose confirmed; shares compounds with PfGluPho inh; recombinant PfGluPho, NADPH-diaphorase-resazurin fluorescence; inhibition, % at 20 µM; hit rate 34% among 2,400;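 active = inhibition of at least 50% at 20 µM in any single replicate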
Diaph ctr 10uM: counter-screen for P. falciparum G6PD inhibitors: diaphorase inhibitors, oxidizers; shares compounds with PfGluPho inh; diaphorase-coupled resazurin reduction, fluorescence, NADPH 10 uM; inhibition, % at 20 µM; hit rate 39% among 820;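 active = average inhibition reaching 50% or more with the compound at 20 µM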;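 note: resorufin red fluorescence formed as diaphorase reduces resazurin using NADPH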
Diaph ctr 30uM: diaphorase inhibition or oxidation at 30 uM NADPH; hit rate 29% among 820; inhibition, % at 20 µM; shares compounds with PfGluPho inh; AID 504863; Diaphorase/resazurin coupled assay, resorufin fluorescence;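 active = inhibition averaging 50% or more, tested at 20 µM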
Numbers stand for hits; 0 = inactive; - = no result shown.

SMILES	PfGluPho inh	TAG inh	A3A deaminase	APOBEC3G inh	Cardio protect	NadD block	PfGluPho conf	others
NC(=S)NNc1cc(Cl)cc(Cl)c1	71	0	0	0	0	0	0
Cc1ccc(S(=O)(=O)Nc2nc(C)c(C(=O)N/N=C/c3ccccc3)s2)cc1	76	0	0	0	0	0	67	Diaph ctr 10uM=62;Diaph ctr 30uM=0
OC(CN1CCC(Cc2ccccc2)CC1)c1ccccc1 (stereo unspecified)	0	-	0	0	0	0	-
COCC(=O)N/N=C/c1ccc(Sc2nc3ccccc3s2)o1	59.5	0	0	0	0	0	0
COc1ccc(OC)c(-c2c3c([nH]c(=S)c2C#N)CCCC3)c1	61.2	0	0	0	0	0	0
O=C(CN1CCN(c2ccc(O)cc2)CC1)Nc1ccc(S(=O)(=O)N2CCCC2)cc1	60	0	0	0	0	0	0
CCCCn1c(SCC(=O)c2ccc(OC)cc2OC)nc2cc(S(N)(=O)=O)ccc21	96.0	0	0	0	0	0	0
Cc1ccc(Cl)cc1NC1=C/C(=N\S(=O)(=O)c2cccs2)c2ccccc2C1=O	95.1	0	0	0	0	0	57.9	Diaph ctr 10uM=0;Diaph ctr 30uM=0
S=c1nc[nH]c2c1ncn2-c1ccc(Cl)cc1	66	0	-	-	0	0	0
CCN1C(=O)c2cccc3c(S(=O)(=O)N4CCNCC4)ccc1c23	0	0	0	0	0	0	-
Cc1ccc2nc(N(CCCN(C)C)C(=O)c3ccc4ncsc4c3)sc2c1	59.7	-	0	0	0	0	0
COC(=O)C(NC(=O)CCC(=O)N[C@@H](C(=O)OC)c1ccccc1)c1ccccc1 (stereo partly specified)	0	0	0	0	0	0	-
OCC[C@H]1C[C@@H](O)[C@H](O)[C@@]2(Cc3ccccc3CO2)O1	0	0	0	0	0	0	-
CCOc1ccc(NC(=S)Nc2ccc3nsnc3c2)cc1	64	-	0	0	0	0	0
Cc1cc(O)c(-c2cc(O)c(C)cc2O)cc1O	112	-	0	86	0	0	110	Diaph ctr 10uM=73;Diaph ctr 30uM=0
CC(C)Cn1c(=O)c2ccccc2n2c(CCC(=O)O)nnc12	0	-	0	0	0	0	-
C=CCn1c(O)c(N=NC(=S)Nc2ccccc2F)c2ccccc21	0	0	0	0	0	0	-
Cc1cc(OCCSc2nnc(-c3cccs3)n2C)ccc1Cl	70.4	0	0	0	0	0	0
N#CC(C#N)=C1C=CC=CN1/C(=C\c1ccccc1Cl)C(=O)c1ccccc1	78.2	-	-	-	0	0	56.6	Diaph ctr 10uM=0;Diaph ctr 30uM=0
Cc1cc(=O)c2c(o1)C(=O)c1occc1C2=O	86	0	-	-	0	0	53	Diaph ctr 10uM=65;Diaph ctr 30uM=62
O=C(COc1ccccc1C(=O)O)Nc1cccc2ccccc12	0	0	0	0	0	0	-
CC(=O)OCCCNc1cc(Sc2nc3ccccc3s2)c2nonc2c1[N+](=O)[O-]	99	-	0	0	0	0	63	Diaph ctr 10uM=0;Diaph ctr 30uM=0
CC1(C(=O)NCc2ccccn2)CCN1C(=O)Cc1ccc(Cl)cc1Cl (stereo unspecified)	-	0	-	-	0	0	-
CC1(OC(=O)C2CCCC2)C(=O)C=C2C=C(c3ccsc3)N(C3CCCC3)C=C2C1=O (stereo unspecified)	63.2	0	0	0	0	0	0
O=C(c1ccccc1)c1ccc(OCC(O)CNCc2cccc(Cl)c2)cc1 (stereo unspecified)	0	-	-	-	0	0	-
SMILES	PfGluPho inh	TAG inh	A3A deaminase	APOBEC3G inh	Cardio protect	NadD block	PfGluPho conf	others
Cc1ccccc1OCC(=O)N/N=C/c1ccc(Sc2nc3ccccc3s2)o1	122.5	0	0	0	0	0	58.5	Diaph ctr 10uM=0;Diaph ctr 30uM=0
Cc1ccc(S(=O)(=O)N(C)C)cc1NC(=O)CSc1nc2ncc(Cl)cc2[nH]1	65.8	0	0	0	0	0	52.2	Diaph ctr 10uM=0;Diaph ctr 30uM=0
COc1ccc(-c2ccc3c(c2)S(=O)(=O)c2cccc(C(=O)N4CCN(C5CCCCC5)CC4)c2C3=O)cc1OC	0	0	0	0	0	0	-
Cc1onc(-c2ccccc2)c1C(=O)N/N=C/c1ccccc1OC(C)C	117.4	0	0	0	0	0	85.1	Diaph ctr 10uM=75.8;Diaph ctr 30uM=50.1
Cc1c(C(=O)Nc2nnc(C(F)(F)F)s2)oc2ccccc12	103.8	-	0	0	0	0	70.5	Diaph ctr 10uM=82.8;Diaph ctr 30uM=67.7
Cc1ccc(NC(=O)COC(=O)CCc2nc3ccccc3c(=O)[nH]2)cc1Cl	0	0	0	0	0	0	-
CCn1c(N)c(C(=O)NCc2ccc3c(c2)OCO3)sc1=S	74	0	0	0	0	0	0
CC(C)c1ccc(S(=O)(=O)N2CCN(CC(=O)Nc3ccc(Cl)cc3F)CC2)cc1	0	0	0	0	0	0	-
COc1ccccc1CNc1ccc(N2CCCCC2)cc1	66	-	0	0	0	0	0
C=CC[C@H](CC(=O)N(CCO)Cc1ccccc1)C(=O)N[C@@H](COC(=O)[C@@H](CC=C)Cc1ccc(F)cc1)Cc1c[nH]c2ccccc12	0	0	0	0	0	0	-
CCCCNc1c(C(=O)OCC)c(C)nc2c1cnn2CC	0	0	0	0	0	0	-
Nc1ccc(C(=O)OCc2nc3cc4ccccc4cc3[nH]2)cc1	63.3	0	0	0	0	0	0
CC(C)c1nc2oc3c(NCc4ccccn4)ncnc3c2c2c1COC(C)(C)C2	65	0	0	0	0	0	0
COc1ccc(N(CC(=O)NC2CCCC2)C(=O)c2ccc(C)s2)c(OC)c1	0	-	0	0	0	0	-
CCn1c(C(=O)O)c(CC(=O)N(C)c2ccc(OC)cc2OC)c2ccccc21	0	-	0	0	0	0	-
CC(C)C(c1nnnn1Cc1ccc(F)cc1)N1CCN(c2ccc(O)cc2)CC1 (stereo unspecified)	64	-	0	0	0	0	0
C=CCc1cccc(/C=N/NC(=O)c2ccccc2OC)c1O	79	-	0	0	0	0	0
COc1cc(C(=O)Nc2scc(-c3ccccc3)c2C(=O)O)cc(OC)c1OC	68.6	-	0	0	0	0	0
CCCCn1c(=S)[nH]c2ccc(N3CCOCC3)cc2c1=O	-	-	0	0	-	-	-
Cc1cc(C)cc(Nc2nc(-c3ccc(S(=O)(=O)N4CCCC4)cc3)cs2)c1	0	-	0	0	0	0	-
COCCCn1c(=O)c2sccc2n2c(CCCC(=O)NCc3cccc(OC)c3)nnc12	0	-	0	0	0	0	-
CC12CCC(C(=O)NCc3ccccc3)(OC1=O)C2(C)C (stereo unspecified)	0	0	0	0	0	0	-
CN(CCc1ccccc1)C(=O)CCc1nnc(Cc2ccc3c(c2)OCO3)o1	0	0	0	0	0	0	-
NC(=S)NN=Cc1nccc2ccccc12	80.0	0	-	-	0	0	0
